Records with an inconclusive call do not appear. Unmarked numbers belong to inactive results. The source made the active and inactive calls. Calls follow the shape of the dose curve; as a rule, active = well fitted inhibition curve with a large enough effect in the signal ratio, with a control signal flat (not every such curve was filed as active); inconclusive = small, poorly fitted or top-dose-only effect, or effect the other way, or a change in a side signal; inactive = no such curve, though single readings can be large or run the other way; the % refers to the signal ratio.

Peroxisome proliferator-activated receptor delta (Homo sapiens), sequence (Q03181 whole entry, looked up): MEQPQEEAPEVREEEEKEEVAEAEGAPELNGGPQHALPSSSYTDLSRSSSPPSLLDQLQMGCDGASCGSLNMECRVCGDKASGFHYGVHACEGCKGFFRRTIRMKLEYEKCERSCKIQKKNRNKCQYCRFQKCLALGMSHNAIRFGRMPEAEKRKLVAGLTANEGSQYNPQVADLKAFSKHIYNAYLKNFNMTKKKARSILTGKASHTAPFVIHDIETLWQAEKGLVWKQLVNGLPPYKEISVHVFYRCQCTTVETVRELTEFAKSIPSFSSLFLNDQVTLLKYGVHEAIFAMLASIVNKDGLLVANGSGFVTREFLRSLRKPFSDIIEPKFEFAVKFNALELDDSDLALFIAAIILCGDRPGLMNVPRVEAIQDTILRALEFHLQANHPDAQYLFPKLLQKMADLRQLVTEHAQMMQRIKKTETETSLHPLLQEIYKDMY

This assay concerns the target Peroxisome proliferator-activated receptor delta (Homo sapiens) (UniProt Q03181). The experiment in a line: qHTS assay for small molecule antagonists of peroxisome proliferator-activated receptor delta signaling (AID 588535). The following applies: HEK293T PPARd-UAS-bla, beta-lactamase FRET ratio, 18 h; series mostly up to 76.7 µM; activity change, negative = inhibition: at the top concentration. From the text:
NIH Chemical Genomics Center [NCGC] U.S. Environmental Protection Agency [EPA] National Institutes of Environmental Health Sciences [NIEHS] National Toxicology Program [NTP] NCGC Assay Overview The Peroxisome proliferator-activated receptors (PPARs) are lipid-activated transcription factors of the nuclear receptor superfamily with three distinct subtypes namely PPAR alpha, PPAR delta (also called PPAR beta) and PPAR gamma. All these subtypes heterodimerizes with Retinoid X receptor (RXR) and have different physiological functions. […] This role of PPAR delta implicates the potential use of its ligands in the treatment of metabolic disorders.
NCGC Assay Protocol Summary Using a beta-lactamase reporter-gene under control Peroxisome Proliferator-Activated Receptor delta (PPAR-delta) response element, a cell-based assay [GeneBLAzer (PPAR-delta-UAS-bla assay developed by Invitrogen] was used to measure PPAR-delta ligands signaling. GeneBLAzer PPAR-delta-UAS-bla HEK293T cells were used with assay medium containing 2% charcoal/dextran FBS. The assay was performed in clear bottom black Greiner 1536-well plates. Library compounds were measured for their ability to inhibit the reporter gene activity. Compounds were screened in a titration series in 1536-well format. The fluorescence intensity (405 nm excitation, 460/530 nm emission) was measured using an EnVision plate reader. […] Concentration-response titration points for each compound were fitted to the Hill equation yielding concentrations of half-maximal inhibition (IC50) and maximal response (efficacy) values. qHTS protocol for PPAR-delta beta-lactamase assay in antagonist mode [Step] [Parameter] [Value] [Description] 1. Reagent; 5 uL; 4000 cells/well 2. Incubation; 37 C for 5 hrs 3. Compounds; 23 nL; 0.59 nM to 92 uM 4. […] Incubation; 37 C for 18 hrs 7. Detection reagent; 1 uL of CCF4-dye 8. Incubation; RT for 2 hrs 9. Detection; Fluorescence; Envision plate reader
Background: Quantitative high-throughput screening tests each substance at several concentrations.
Regarding `CC/C=C\CCOC(=O)c1ccccc1O`, the “activity change, negative = inhibition” value was 9.04%. Still for that read-out and setting: the value for `CC(C)(N=C=O)c1cccc(C(C)(C)N=C=O)c1` was 2.63%; that for `CCCCCCCCCCCCCc1ccccc1` was 11.7%.

As to `OCCOCCOCCOCCO`, the “activity change, negative = inhibition” value was -9.34%. On the same count and under the same terms, the result for `CCCCCCCCCc1ccccc1` reads -3.4%; that for `Cc1cc(C)c(N)c(Cl)c1`, 3.37%. The same measure, in the same setting: the result for `CC(COCC(C)OC(=O)c1ccccc1)OC(=O)c1ccccc1` (stereo not given) reads 17.3%; that for `CCOc1ccc(NC(=O)OC(C)C)cc1OCC`, -16.8%; that for `C=CC(=O)OCC(C)OCC(C)OCC(C)OC(=O)C=C` (stereo not given), 26%. On the same count and under the same terms, the result for `CCCC/C=C\CCCCCCCCO` reads 31.6%; that for `CC(C)Cc1c(C(=O)O)c(C(F)F)nc(C(F)(F)F)c1C1=NCCS1`, 14.1%; that for `CO[Si](CCCOCC1CO1)(OC)OC` (stereo not given), 8.71%. For the compound `COC(=O)c1cccc(C)c1S(=O)(=O)NC(=O)Nc1nc(OCC(F)(F)F)nc(N(C)C)n1`, the “activity change, negative = inhibition” value was 20%. Still for that read-out and setting: the value for `Cc1ccc(N=Nc2c(O)ccc3ccccc23)c([N+](=O)[O-])c1` was 3.6%; that for `C[Si]1(C)O[Si](C)(C)O[Si](C)(C)O[Si](C)(C)O1` was 3.81%. Regarding `O=C(O)CN(CCCN(CC(=O)O)CC(=O)O)CC(=O)O`, the Potency is 14.1 µM (active). `O=C(O)c1cccc(C(=O)O)c1`: the “activity change, negative = inhibition” value is 6.2%. The same measure, in the same setting: the result for `CCCCCCCCCCCC[N+](C)(C)[O-]` reads -12.1%; that for `C1=C/CC/C=C/CC/C=C/CC/1`, 21.1%. Take `O=C(Cl)c1cccc(C(=O)Cl)c1`: the “activity change, negative = inhibition” value was -4.62%.

Turning to `CC(C)(C)c1cc(C(C)(C)C)c(O)c(C(C)(C)C)c1`, the “activity change, negative = inhibition” value was 6.96%. The same measure, in the same setting: the result for `O=C(OCCOCCOC(=O)c1ccccc1)c1ccccc1` reads 18.9%; that for `CCCCC(CC)C(=O)OCCOCCOCCOC(=O)C(CC)CCCC` (stereo not given), 22.7%; that for `C=CCCCCCCCCC=O`, 17.8%. Still for that read-out and setting: the result for `CC1(C)C(=O)N(Br)C(=O)N1Br` reads -6.67%. Regarding `CC(C)Nc1nc(N)nc(Cl)n1`, the Potency result was “inactive”. Take `O=c1[nH]c(=O)c2[nH]cnc2[nH]1`: the “activity change, negative = inhibition” value is -0.903%. Still for that read-out and setting: the value for `C=CC(=O)OCC[N+](C)(C)C` was 12%; that for `c1ccc2c(c1)ccc1c3ccccc3ccc21` was 3.17%. On to `C[Si]1(C)O[Si](C)(C)O[Si](C)(C)O[Si](C)(C)O[Si](C)(C)O1`, for which the “activity change, negative = inhibition” value was 2.59%. For `C=CCCCCCCCCCCCC`, the “activity change, negative = inhibition” value is 12.3%. On the same count and under the same terms, the value for `Cl[Si](Cl)(c1ccccc1)c1ccccc1` was 7.18%; that for `O=C(c1ccc(Cl)cc1)c1ccc(Cl)cc1` was 14.6%; that for `CCCCC(CC)COC(C)=O` (stereo not given) was 7.89%.

In the case of `CCCCCC1CCC(=O)O1` (stereo not given), the “activity change, negative = inhibition” value is 4.72%. Still for that read-out and setting: the result for `COC(=O)c1cccc(C(=O)OC)c1` reads 7.24%; that for `CC(=O)N(CCN(C(C)=O)C(C)=O)C(C)=O`, 9.88%. On the same count and under the same terms, the value for `CC(C)C[C@H](NC(=O)OCC1c2ccccc2-c2ccccc21)C(=O)O` was 15%; that for `CC(C)=CCC/C(C)=C\CO` was -4.8%; that for `CCOCCOCCOC(C)=O` was 6.78%.
